Experimental data taken from PubChem BioAssay AID1159580 (chemical genetic matrix, 2015).
Among all 5,500 compounds or so, about 2,000 (36%) were called active. Roughly 18% stayed inconclusive and do not appear here. Rule as the data show it: active = normalized growth mostly below about 0.91 (no sharp cut-off); inconclusive = no clear call, values can overlap the other calls; inactive = mostly above about 0.92. The list shows a part of the results.

Assay: chemical genetic growth profiling, strain panel (AID 1159580);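 also: tested at 20 µM; growth read once vehicle control cultures reached saturation at 30 °C; 1 = growth at the plate median or of vehicle wells; lower values mean less growth of the strain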
Conditions: S. cerevisiae deletion strains, growth OD
[1] = locus YAL040C, strain CLN3, hits give low values
[2] = locus YDR363W, strain ESC2, hits give low values
[3] = locus YER002W, strain NOP16, hits give low values
[4] = locus YMR263W, strain SAP30, hits give low values
[5] = locus YNL175C, strain NOP13, hits give low values
[6] = locus YNL197C, strain WHI3, hits give low values
[7] = locus YNL224C, strain SQS1, hits give low values
[8] = locus YOR083W, strain WHI5 (second series), hits give low values

Measured: normalized growth

CC(C)(C)[C@]1(O)CCN2C[C@H]3c4ccccc4CCc4cccc(c43)[C@@H]2C1
inactive: [1] 0.999 | [2] 0.994 | [3] 0.993 | [4] 1 | locus YNL128W, strain TEP1, hits give low values 1.01 | [5] 1.03 | [6] 1.02 | [7] 1.02 | locus YNL322C, strain KRE1, hits give low values 1.01 | [8] 1.05

OC[C@@H](O)[C@H](O)[C@@H](O)[C@H](O)CO
inactive: locus YHR030C, strain SLT2, hits give low values 0.974 | locus YHR079C, strain IRE1, hits give low values 0.995 | locus YJL095W, strain BCK1, hits give low values 1 | locus YJR066W, strain TOR1, hits give low values 0.936 | locus YLR113W, strain HOG1, hits give low values 0.959 | locus YNL183C, strain NPR1, hits give low values 0.941 | locus YOR231W, strain MKK1, hits give low values 0.991 | locus YPL256C, strain CLN2, hits give low values 0.964

CC12CCC3C(CCC4=C(O)C(=O)CCC43C)C1CCC2=O (centres undefined)
inactive: locus YAL013W, strain DEP1, hits give low values 1 | [1] 0.99 | locus YCL061C, strain MRC1 (second series), hits give low values 0.998 | [2] 0.984 | [3] 0.995 | [4] 1 | [5] 1.02 | [6] 0.992 | [7] 0.969 | [8] 0.986 | locus YPL241C, strain CIN2, hits give low values 1.01
